The panel holds about 79,000 compounds, 15% with a hit somewhere; the sample as a whole holds those more often. Values without a mark were called inactive. Calls of active or inactive are those of the source. No stated cut-off is given here; in the data, active means growth inhibition above about 70%; inactive means the rest. Where a SMILES comes first, the peptide text is derived from it. The star is where a group is joined. Cbz = O=C(OCc1ccccc1)*
Tests used:
[1] = NCI Yeast Anticancer Drug Screen. Data for the rad50 strain (AID 155);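 further: 0% = growth of vehicle-only cultures of the same strain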; conditions: S. cerevisiae rad50 strain growth inhibition; at 50.0 µM; hits give high values
How it was run: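 Relative growth inhibition (compound vs vehicle) was measured in yeast with a defined repair-gene alteration.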

[2] = NCI Yeast Anticancer Drug Screen. Data for the mec2-1 strain (AID 157); conditions: S. cerevisiae mec2-1 strain, at 50.0 µM, hits give high values
How it was run: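 Vehicle-treated cultures served as reference for growth inhibition of compound-exposed mec2-1 yeast.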

[3] = NCI Yeast Anticancer Drug Screen. Data for the sgs1 mgt1 strain (AID 161);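 further: 0% = growth of cultures given vehicle only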; conditions: S. cerevisiae sgs1 mgt1 strain, at 50.0 µM, hits give high values
How it was run: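 Genetically altered yeast, compound exposure, growth inhibition relative to vehicle.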

[4] = NCI Yeast Anticancer Drug Screen. Data for the cln2 rad14 strain (AID 165);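 further: 0% = growth equal to vehicle treated cultures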; conditions: S. cerevisiae cln2 rad14 strain, at 50.0 µM, hits give high values
How it was run: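 Each compound was tested on cln2 rad14 yeast. Inhibition of growth was calculated against vehicle-exposed controls.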

[5] = NCI Yeast Anticancer Drug Screen. Data for the bub3 strain (AID 167); conditions: S. cerevisiae bub3 mutant strain, at 50.0 µM, hits give high values
How it was run: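 Screening used yeast with an engineered genetic alteration affecting cell cycle control. Compound-exposed cultures were compared with vehicle cultures, and reduced growth was taken as inhibition.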

[6] = NCI Yeast Anticancer Drug Screen. Data for the mlh1 rad18 strain (AID 175); conditions: S. cerevisiae mlh1 rad18 strain growth inhibition; at 50.0 µM; hits give high values
How it was run: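 Vehicle-treated cultures served as the reference for growth inhibition in a yeast strain carrying DNA damage repair alterations exposed to each compound.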

Row | Compound | growth inhibition [1] | growth inhibition [2] | growth inhibition [3] | growth inhibition [4] [%] | growth inhibition [5] | growth inhibition [6]
1 | C/C(CCn1[nH]c(=O)ccc1=O)=N\NC(=O)C(=O)NN | -4.75% | -18.4% | -6.55% | 2.55 | 1.55% | -8.2%
2 | CCCCCCc1cc(-c2cc(CCCCCC)nc(N)n2)nc(N)n1 | -4.25% | 7.05% | 0% | 4.55 | -9.1% | 16.4%
3 | COc1ccccc1C1C2=C(COC2=O)Oc2cc3c(cc21)OCO3 (stereo unspecified) | -20.8% | -8.25% | -29.1% | 3.75 | 0.4% | -11.9%
4 | CCCCCCCCCCCCC(N)C(=O)O (stereo unspecified) | 3.55% | -9.15% | 28% | -15.8 | 6.7% | -1.3%
5 | Cc1cc(C(N)=O)c2ccccc2n1 | -11% | -47.2% | -15.7% | 11.4 | -34.4% | -6.25%
6 | COC1(C)COC(C)(OC)CO1 (stereo unspecified) | 34.3% | 20.9% | 24.1% | 13.6 | 12.8% | 18.6%
7 | ClCc1ccc(-c2ccccc2)cc1 | 48.8% | 16.4% | 19.7% | 26.7 | 8.7% | 47%
8 | OC(C(=S)N1CCOCC1)(c1ccccc1)c1ccccc1 | 5.35% | 17.6% | -5% | 25.8 | 17.7% | -12.2%
9 | CCCCc1ccc2[n+](c1)C(C(=O)OCC)=PC2 (stereo unspecified) | -18.1% | -36.8% | -21.4% | -18.9 | -19.9% | -11.9%
10 | CC(=O)NCCCCCC(=O)O | 38.9% | 2.45% | 11.9% | 10.7 | -2.65% | 20.7%
11 | O=C(O)C(C1=CCCCC1)C1(O)CCCCC1 (stereo unspecified) | -9.15% | -5.45% | 17.6% | -5.85 | -0.65% | 12.7%
12 | O=C1c2cc(Cl)ccc2OCC1Cl (stereo unspecified) | 37.5% | 22.2% | 14.6% | -25.6 | 18.7% | 7.4%
13 | CCc1ccc2[nH]nc(CCC(=O)O)c(=O)c2c1 | -1.5% | -4.7% | -13.2% | -12.4 | -23.2% | -7.05%
14 | C/C(=N\Nc1ccccc1Br)c1cccc(/C(C)=N/Nc2ccccc2Br)n1 | -21.6% | -1.55% | -6.1% | -11.6 | 2.75% | 6.2%
15 | CCN(CC)CCN(C)CCN(CC)CC | 14.1% | 1.7% | 18.6% | 9.8 | 38.7% | 17.6%
16 | Cc1nc(-c2cccnc2)sc1C(=O)/C=C/c1ccc(Cl)cc1Cl | 12.8% | -2.05% | 3.85% | 8.55 | 3.7% | 8.95%
17 | COC(=O)C1CC(=O)N(C)c2sc(C)c(C)c2C1=O (stereo unspecified) | 83.9% (active) | 94.5% (active) | 89% (active) | 36.5 | 87.7% (active) | 95.7% (active)
18 | COc1c([N+](=O)[O-])ccc(C(OC(C)=O)OC(C)=O)c1OC(C)=O | 33.9% | 23.1% | 55.8% | 2.35 | 31.9% | 29.4%
19 | COc1cc2c(c(OC)c1OC)C(=O)[C@@H](O)[C@H]2N | -10.4% | -31.9% | -13% | -25.5 | -23.8% | -41.5%
20 | CCOC1=CC(=O)CCC1 | -0.2% | -23% | 24.9% | -36.5 | -7.1% | 3%
21 | OC(CCc1ccco1)CCc1ccco1 | 19.9% | 6.6% | 11.5% | 1.4 | 10.7% | 14.1%

Row | Compound | growth inhibition [1] | growth inhibition [2] | growth inhibition [3] | growth inhibition [4] [%] | growth inhibition [5] | growth inhibition [6]
22 | CC(C)(C#N)CCCCC(C)(C)C#N | 3.1% | 0.7% | 1.2% | 11.8 | 12.4% | 3.8%
23 | COc1cc(-c2cc(=O)c3cc4c(cc3[nH]2)OCO4)cc(OC)c1O | -19.9% | -14.1% | -4.5% | 13.4 | -12.3% | -9.85%
24 | COc1ccc2c(=O)c(O)c(-c3ccccc3)oc2c1 | 22.8% | -18.9% | 42.5% | 10.4 | 15.2% | 8.25%
25 | S=C1N=C(Cl)C2(NN1)c1ccccc1-c1ccccc12 | 17.9% | -16.1% | -1.15% | -14.5 | -11.7% | 32%
26 | CSCCC(NC(=O)C(Cc1ccccc1)NC(=O)OCc1ccccc1)C(=O)O (stereo not drawn) (Cbz-Phe-Met-OH; configuration not given here) | 5.1% | -13.2% | -1% | -40.4 | -4.95% | 4.85%
27 | O=C(Nc1ccccc1)c1ccc2ccccc2n1 | -12.7% | -31% | -22.1% | -10.1 | 10.6% | 6.75%
28 | CC[N+](C)(CC)CCN1C(=O)CC[C@@]2(C)C1=CC[C@@H]1[C@@H]2CC[C@@]2(C)[C@H]1CC[C@]2(C)O | 6.65% | 8.8% | 6.45% | 29.5 | 9.7% | 12.1%
29 | COC(=O)/C=C1\CCC(C)O1 (stereo unspecified) | -1.35% | -26.6% | -27.7% | 8 | -19.2% | 16%
30 | O=C(Nc1cccc([N+](=O)[O-])c1)Oc1ccc(-c2ccccc2)cc1 | 17.9% | 36.2% | 18.5% | -3.75 | 57.7% | 25.4%
31 | C[n+]1cccc2cccc(N)c21 | 22.1% | 0.1% | 11.3% | -5.65 | 15.5% | 5.6%
32 | N#CCC(=O)NCCc1c[nH]c2ccccc12 | -18.1% | 0.2% | -14.7% | -32.8 | -6.1% | -27.8%
33 | Nc1cccc2c1C(=O)c1cccc(Nc3ccc4c(c3)C(=O)c3ccccc3C4=O)c1C2=O | -2.95% | -2.7% | 5.55% | 47.9 | -14.2% | 32.9%
34 | CC(=O)OCC1OC(n2cnc3c(N)ncnc32)C2OC(C)(C)OC12 (stereo unspecified) | 11.4% | -30.2% | -19.1% | 1.45 | -1.9% | -12.8%
35 | CSc1ccc(Nc2ncnc(N)n2)cc1 | 19.9% | 5.6% | 8.6% | -1.4 | 8.8% | 14.6%
36 | COc1ccc(/C(N=Nc2ccccc2)=N/N=C(N)N)cc1 | 24.3% | 6.35% | 12.1% | -2.6 | 36.9% | 8.2%
37 | N#CCCCCC12C3C(=O)N(c4ccccc4)C(=O)C3ON1O[C@@H]1C(=O)N(c3ccccc3)C(=O)[C@@H]12 (stereo partly specified) | 43.4% | 19.3% | 26.7% | 49.9 | 33.5% | 44.4%
38 | CC(C(=O)O)N(C)C(=O)c1cnc2ccccc2n1 (stereo unspecified) | -0.1% | -1.15% | -1.5% | 23 | 18.6% | -2%
39 | O=C(NC(=O)c1c(F)cccc1F)Nc1cccc(C(F)(F)F)c1 | 8.55% | 6.15% | 3.9% | 6.75 | -3.3% | 10.7%
40 | O=[N+]([O-])c1ccc(S(=O)(=O)c2ccc(N=CN3CCCC3)cc2)cc1 | 22.9% | 16.4% | 18.4% | 4.05 | 18% | 23%
41 | CC1(C)COC(c2ccc(Cl)cc2)OC1 | 16.6% | 14.6% | 4.3% | -12.5 | 19.5% | 26.1%

Reference: PubChem BioAssay (NCI)
